Source: PubChem BioAssay AID485350 (ICCB-Longwood Screening Facility, Harvard Medical School, 2010)
Out of some 84,000 compounds screened, about 95 (0.1%) were called active. The sample holds actives, similar compounds and a random draw of the others, so the mix is not that of the screen. Cut-off read from the data, not from the text of the source: active = inhibition above about 25% (passing the limit was not always enough); inactive = the rest.

system: BasE (2,3-dihydroxybenzoate-AMP ligase), Acinetobacter baumannii ATCC 17978; assay: BasE siderophore enzyme inhibitors, primary screen, biochemical, Acinetobacter baumannii ATCC 17978, fluorescence polarization (AID 485350); details: purified BasE, fluorescence polarization binding displacement; hits give high values; concentration not given here;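 note: 0% = negative plate control signal and 100% = positive plate control signal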

inhibition, inactive:
Cc1cc(C(=O)N/N=C/c2ccc(O)cc2)c2ccccc2n1 -0.11%
O=S(=O)(NCCC1=CCCCC1)c1ccc(Cl)cc1 -0.06%
CCn1c(N2CCN(S(C)(=O)=O)CC2)nc2ccccc21 -0.64%
CCOC(=O)c1cc(-c2ccc(S(=O)(=O)N(C)Cc3cnn(-c4ccccc4)c3)s2)on1 -0.03%
CCCCn1c(SCc2nnc(-c3cccs3)o2)nc2cc(S(N)(=O)=O)ccc21 -3.81%
NC(=O)C[n+]1cccc(C(N)=O)c1 -2.44%
Clc1ccc(/C=N/NCc2cn3ccsc3n2)cc1 0.12%
N#CSc1ccc(N2CCCCC2)cc1 1.12%
CO/N=C(/C(=O)N[C@@H]1C(=O)N2C(C(=O)[O-])=C(C[N+]3(C)CCCC3)CS[C@H]12)c1csc(N)n1 -0.27%
N#Cc1cccc(OC(=O)c2ccccc2)c1 1.16%
CN(C)S(=O)(=O)c1ccc(C(=O)Nc2ccccc2C(=O)NCc2ccc3c(c2)OCO3)cc1 -2.15%
COc1ccc(CNC(=O)c2cc3c(C)nccc3[nH]c2=O)cc1 0.94%
CCOC(=O)CC1=CSC(NC)N1c1c(C)cc(C)cc1C (stereo unspecified) 0.61%
COc1ccc(O)c(C(=O)c2cnn(C(=O)c3ccc4c(=O)n5c(nc4c3)CCC5)c2)c1 -0.87%
Cc1ccc(Cl)cc1NC(=O)CSc1nc2c(oc3ccccc32)c(=O)n1C1CCCC1 0.55%
O=C(Oc1ccc2c3c(c(=O)oc2c1)CCC3)C1CCCCC1 2.18%
N#Cc1ccc(Cn2cc(Br)ccc2=O)cc1 0.99%
O=C(O)Cc1ccc(C(F)(F)F)cc1 -1.44%
CC(=O)Nc1cccc(C(=O)OCC(=O)N2CCN(c3ccccc3)CC2)c1 0.21%
CCOC(=O)/C=C1\SCC(=O)N1Cc1cc(Cl)cc2c1OCOC2 -0.76%
c1snnc1C12CC3CC(CC(C3)C1)C2 -2.21%
CCOc1ccnc2sc(C(=O)c3cccnc3)c(N)c12 1.88%
O=C1N(CNc2ccccc2)CCN1CNc1ccccc1 1.83%
CC(C)C(NC(=O)C1CCCCC1)C(=O)O (stereo unspecified) 3.11%
O=C1CN(C(=O)CSC2=Nc3ccccc3CS2)c2ccccc2N1 -1.75%
COc1ccc(Cl)cc1NC(=O)CN1C(=O)CSC(C)C1=O (stereo unspecified) 0.33%
Cc1ccc(C2=NN(C(=O)CSc3nc(N)cc(N)n3)C(c3ccco3)C2)cc1 (stereo unspecified) 2.13%
O=C(NCC(c1ccco1)N1CCCCC1)c1ccc(S(=O)(=O)N2CCCC2)cc1 (stereo unspecified) 1.67%
CCn1c2ccccc2c2nnc(SCC(=O)NCCc3ccc(OC)c(OC)c3)nc21 -1.45%
C=CCC(CC=C)(C(N)=O)c1ccccc1 2.87%
CCOC(=O)c1c(C)[nH]c(C(=O)CN2C(=O)NC(CC)(c3ccc(F)cc3)C2=O)c1C (stereo unspecified) -1.75%
C/C(N)=C(/C#N)C(=O)CSc1n[nH]c(C(C)C)n1 1.38%
O=C(c1ccc2c(c1)C(=O)N(Cc1ccncc1)C2=O)N1CCN(S(=O)(=O)c2ccc(OC(F)(F)F)cc2)CC1 0.9%
Cc1cc(C)n2nc(SCc3nc4ccc(Cl)cc4n3CCO)nc2n1 -0.85%
O=C(c1ccc(S(=O)(=O)N2CCOCC2)cc1)N1CCn2c1nc1ccccc12 -1.29%
O=C1CSC(=Nc2ccccc2)N1S(=O)(=O)c1ccccc1 0.27%
O=C(c1cc(-c2cccs2)on1)N1CCCC1 -0.81%
O=C(CC1SC(=Nc2ccccc2)NC1=O)NC1CC1 (stereo unspecified) 0.62%
COc1cc2c(cc1OC)C(C)N(Cc1sc3ccccc3c1C)CC2 (stereo unspecified) -2.07%
O=C(OCC(=O)N1CCCc2ccccc21)c1cc2ccccc2oc1=O -0.7%
CCN(CC(=O)NCc1cccs1)C(=O)c1ccc2c(c1)SC1=NS(=O)(=O)CCN12 0.92%
COC(=O)c1cccc(NS(=O)(=O)c2cccs2)c1 0.35%
CCOC(=O)c1nn(-c2ccccc2)c(=O)cc1OCC 0.32%
Cn1c(N)c(C(=O)NCc2ccccc2)c2nc3ccccc3nc21 -1.54%
CC(Oc1coc(CN2CCN(Cc3ccccc3)CC2)cc1=O)c1ccccc1 (stereo unspecified) -0.18%
Oc1ccc(N=Cc2cn(-c3ccccc3)nc2-c2ccco2)cc1 -0.83%
O=C(O)Cc1cc(=O)n(C2CCS(=O)(=O)C2)[nH]1 (stereo unspecified) -0.2%
Cc1cc(Oc2ccc3c(c2)OCO3)nc2ccccc12 6.24%
Cc1ccc(CN2CCC(CNC(=O)Cn3c(=O)oc4ccccc43)CC2)cc1 3.44%
O=C(C1=Cc2sc3c(c2CS1)CCCC3)N1CCCC1 0.06%
CCc1ccc(CCC(=O)O)cc1 1.07%
COc1cc(OC)c(C2Nc3c(C)cc(C)cc3-c3cc(C)nn32)cc1OC (stereo unspecified) 0.21%
Cc1cccc(C(CC(=O)NCc2cccs2)n2cccc2)c1 (stereo unspecified) 1.33%
O=C(NCc1ccc(-c2nc3ccccc3o2)cc1)c1ccccc1Br -0.19%
CC(c1ccccc1)N(C)CN1C(=O)c2ccccc2C1=O (stereo unspecified) -0.8%
O=C(CSc1nnc(Cc2csc(Nc3cccc(Cl)c3)n2)o1)c1ccc2c(c1)OCCO2 -0.63%
C=CCn1cc(/C=C(\C#N)C(=O)NC2CCCCC2)c2ccccc21 2.71%
COCCc1cc(C(F)(F)F)c2c(=O)n(C)c(=O)n(C)c2n1 -0.29%
CS(=O)c1nc(-c2cccs2)cc(-c2ccccc2)c1C#N (stereo unspecified) -2.06%
CC1(C)CC(=O)C=C(N2CCN(c3ccccc3F)CC2)C1 0.11%
Cc1[nH]c2ccccc2c1C1=CCN(S(=O)(=O)c2cccc3nsnc23)CC1 -2.27%
